# Only some compounds are listed: those with a hit (about 3% of all), similar ones and a draw of the others.
# VDR inhibitor: vitamin D3 receptor (human) inhibition; VDR-SRC2-3 peptide fluorescence polarization, 2 h; 400,000 tested, 0.93% active; Potency, µM, for inactives: max response, negative = inhibition, actives largely listed as inhibitors
#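 Measured by FP: displacement of SRC2-3 coactivator peptide from VDR by library compounds, following a two-hour ambient incubation.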
# 12-LOX inh: ALOX12 (human) lipoxygenase inhibition; purified 12hLO, xylenol orange hydroperoxide absorbance; Potency, µM (top dose mostly 108 µM), without a hit: top-dose activity change, negative = inhibition, most hits filed as inhibitors; 580,000 tested, 1.1% active; AID 1671190
#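 Hydroperoxide product was detected by ferrous iron/xylenol orange as the 573 to 405 nm absorbance ratio. Arachidonic acid at 40 uM (final) was turned over for 30 min at room temperature by 150 nM human 12hLO, pH 7.0 Hepes buffer, after 15 min compound preincubation.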
# PLK1 PBD block: PLK1 (human) polo-box domain binding inhibition | 360,000 tested, 2.8% active | Plk1 PBD binding of FITC phosphopeptide, fluorescence polarization | Potency, µM, without a hit: max response, negative = inhibition, most hits filed as inhibitors; further: series mostly up to about 57 µM; nearly all actives have a fitted effect of over 65% in size
# Target sequence (P53350 whole entry, looked up, the tested form may be a part): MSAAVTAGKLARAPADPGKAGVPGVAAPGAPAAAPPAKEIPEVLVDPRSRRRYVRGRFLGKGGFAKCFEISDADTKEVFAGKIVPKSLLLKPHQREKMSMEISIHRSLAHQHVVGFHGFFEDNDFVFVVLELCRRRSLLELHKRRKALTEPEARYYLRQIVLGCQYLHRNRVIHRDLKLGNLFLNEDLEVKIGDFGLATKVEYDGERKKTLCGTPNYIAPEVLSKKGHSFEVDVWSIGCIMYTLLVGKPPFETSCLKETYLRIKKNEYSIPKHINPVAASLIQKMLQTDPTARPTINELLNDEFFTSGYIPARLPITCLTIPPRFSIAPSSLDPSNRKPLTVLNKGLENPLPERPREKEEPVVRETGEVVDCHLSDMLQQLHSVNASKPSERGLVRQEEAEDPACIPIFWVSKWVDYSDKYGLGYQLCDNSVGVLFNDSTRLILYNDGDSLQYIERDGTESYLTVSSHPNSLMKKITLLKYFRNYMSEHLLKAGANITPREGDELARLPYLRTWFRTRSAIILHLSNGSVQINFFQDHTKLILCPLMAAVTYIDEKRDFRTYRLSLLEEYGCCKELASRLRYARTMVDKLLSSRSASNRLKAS
# GCN5L2 inh: inhibitors of human GCN5L2 histone acetyltransferase; GCN5L2 HAT assay, ThioGlo1 CoA-SH fluorescence; Q92830; AID 504327; 390,000 tested, 0.21% active; Potency, µM (titrated, usually from 58.9 µM), for the others: at the highest dose activity change, negative = inhibition, usual class: inhibitors
#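 GCN5L2 (20 nM) in 50mM HEPES pH 7.5, 0.1mM EDTA, 0.01% Tween-20 preincubated 15 min with compounds at room temperature. Reaction started with H3(1-25) 75uM, acetyl-CoA 70uM, ThioGlo1 50uM; CoA-thiol fluorescence (Ex340/Em540) read at 0 and 20 min.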
# * hit, by the source's call; ? = inconclusive; . = no result given; ! = not active in a repeat; [ ] = remark or other dose. The call rests on the fitted dose curve; in most records, active means well fitted curve in the direction sought with a large enough effect; inconclusive means small, poorly fitted or top-dose-only effect, or another doubt; inactive means no such curve, though single readings can be large; an effect the other way counts as inactive or inconclusive. On the % scale 0 is the no-effect control and ±100 the full control effect; potency means the concentration at half of the fitted maximal effect.
SMILES,VDR inhibitor,12-LOX inh,PLK1 PBD block,GCN5L2 inh
CCOC(=O)C(NC(=O)/C=C/c1ccc2cc(OC)ccc2c1)C(=O)OCC,.,-19%,.,.
Cc1[nH]n(-c2ccccc2)c(=O)c1C(=O)c1cccc(F)c1,-4%,?,-3%,-5%
O=C(c1ccco1)N1CCC2(CCCN(C(c3ccccc3)c3ccccc3)C2)CC1,35µM*,?,.,-12%
CC1=C(C(=O)OC(C)(C)C)C(c2cccc3ccccc23)NC(=S)N1 (stereo unspecified),.,51%,.,.
COc1cccc(C(C)(O)c2nc(-c3cccs3)cs2)c1 (stereo unspecified),.,4.5µM*,4%,.
CCOc1ccc(NC(=O)c2c(NCc3cccnc3)sc3c2CCC(C)C3)cc1 (stereo unspecified),?,40µM*,.,-18%
CCc1cccc2c3c([nH]c12)[C@@](CC)(CC(=O)O)OCC3,?,.,.,13µM*
Cc1ccc(C(=O)C[n+]2ccc3ccccc3c2)cc1,9%,-9%,8%,-3%
COC(=O)CSc1nc(C)cc(C)n1,?,-9%,7.5µM*,1%
Fc1ccc(/C=N/Nc2cccc(Cl)c2)cc1F,.,4µM*,.,.
O=C(O)Cn1ccc2cc(OCCc3cccc(-c4ccc(F)cc4)c3)cnc21,.,50µM*,.,.
O=C(CCS(=O)(=O)c1ccccc1)Nc1nc(-c2ccccn2)cs1,-10%,4%,-17%,.
Fc1ccc(Nc2nc(-c3ccoc3)nc3ccccc23)cc1,16µM*,?,.,-17%
COc1ccc(C(=O)NC(=S)NNC(=O)c2ccc(NC(C)=O)cc2)cc1Br,8%,13µM*,-12%,-6%
CC(C)Cc1nc(OCC(=O)O)c(C#N)c2c1CCCC2,.,-44%,.,.
O=Cc1s/c(=N\S(=O)(=O)c2ccccc2)n(CCCCl)c1Cl,22µM*,?,4.7µM*,-11%
O=C(O)c1cc(S(=O)(=O)N2CCN(C(c3ccccc3)c3ccccc3)CC2)ccc1Cl,1%,40µM*,-5%,-6%
Oc1ccccc1/C=N/n1cnnc1,8%,?,2%,-5%
Cc1ccc(C)c(NS(=O)(=O)c2ccc(OCC(=O)NCC3CCCO3)cc2)c1 (stereo unspecified),4%,-3%,-20%,0%
O=C(NNC(=S)NC(=O)c1ccccc1[N+](=O)[O-])c1ccccc1[N+](=O)[O-],-7%,-17%[57.4 µM],-29%,-3%
COc1ccc(S(=O)(=O)N2CCN(Cc3ccco3)CC2)cc1,-6%,2.5µM*,-7%,-5%
CCN(CC)c1ccc(/C=C2\C(=O)N(c3nnc(C)c(=O)[nH]3)N=C2C)cc1,16µM*,-16%,?,-17%
Cc1cccc(OCC(=O)Nc2ccc(S(=O)(=O)Nc3onc(C)c3C)cc2)c1C,25%,40µM*!,-7%,-1%
N#CC1=C2SCN(Cc3ccco3)CN2C(=O)CC1c1cccc2ccccc12 (stereo unspecified),?,?,24µM*,-26%
O=c1c2ccccc2sn1-c1ccccc1F,.,?,3µM*,.
SMILES,VDR inhibitor,12-LOX inh,PLK1 PBD block,GCN5L2 inh
Cc1cc(N=Cc2c(O)ccc3ccccc23)no1,2%,?,5.3µM*,-1%
O=c1c2ccccc2n2c(=S)[nH]nc2n1-c1ccccc1,-5%,?,21µM*,?
COc1ccc(CNC(=O)CNC(c2ccccc2)c2ccccc2)cc1OC,8%,26%,-8%,-2%
Cc1cccc(C(=O)NC(=S)NNC(=O)COc2ccc(Cl)cc2)c1,3%,35µM*,27µM*,-1%
CCSc1nc(-c2ccccc2)c(C#N)c(=O)[nH]1,-3%,-11%,-5%,-7%
CCn1c(SCc2nc(-c3cccs3)oc2C)nnc1C1CC1,.,-33%,.,.
C#CCOCCOCCOCCNc1nc(N2CCN(C(=O)Cn3cc(CCO)nn3)CC2)nc(N2CCN(C(=O)[C@H](CCCCN)n3cc(CC(C)O)nn3)CC2)n1 (stereo partly specified),0%,?,-3%,.
Cn1cnc2c1c(=O)n(CCCSCc1cccc3ccccc13)c(=O)n2C,.,-1%,.,.
O=C(NCCc1ccccc1)C(=O)NC1CCCCC1,-9%,5%[57.4 µM],-12%,2%
Cc1cc(C)c(CNC(=O)c2cc(-c3ccccc3C)cc3c2OCCN3C)c(=O)[nH]1,.,112µM*,.,.
CCS(=O)(=O)C1=NN2C(=N)/C(=C\c3ccc(OCCOc4cccc(OC)c4)c(OC)c3)C(=O)N=C2S1,-18%,?,24µM*,-27%
CC1(C)CC(NC(=O)C2CCC2)CC(C)(CNC(=O)C2CCC2)C1 (stereo unspecified),.,-15%,.,.
Cc1ccc(-n2ncc3c(N4CCN(C)CC4)ncnc32)cc1,6%,-27%,.,-9%
O=C(NN=Cc1ccc(O)c(O)c1)c1ccccc1,.,.,5%,.
O=C(/C=C/c1ccccc1)NC(NC(=S)Nc1ccc(Cl)cc1)C(Cl)(Cl)Cl (stereo unspecified),?,?,27µM*,-11%
CC(CC(=O)O)CC(=O)NCCN1CCCCC1 (stereo unspecified),.,7%,.,.
Cc1cc(NC(=O)C2CCCCC2)ncc1NC(=O)c1ccccn1,10%,-3%,-8%,16%
CNC(=O)N(O)C1N(/N=C/c2ccc(SC)cc2)C(=S)SC1(C)C (stereo unspecified),9%,4%,-8%,-6%
Cc1ccc(S(=O)(=O)CCC(=O)Nc2ccc(Br)cc2)cc1,4%,-2%,-7%,3%
COc1ccc(N2CCN(C(=O)c3cccc(Br)c3)CC2)c([N+](=O)[O-])c1,?,0%,27µM*,-4%
COc1ccc(NC(=S)N(CCC(C)C)C2CCN(C(C)C)CC2)cc1Cl,?,?,2.1µM*,-11%
COC(=O)CCC(=O)OC1(C)C(=O)C=C2C=C(C3CC3)N(CCCOC(C)C)C=C2C1=O (stereo unspecified),?,.,30µM*,-2%
CC(=O)c1cc2c(cc1O)CCCC2,.,-15%,.,.
O=S(=O)(c1ccc(F)c(F)c1)N1CCN(Cc2cccc3cccnc23)CC1,.,7%,.,.
O=C(Nc1nnc(Cc2c[nH]c3ccccc23)s1)C1CCCCC1,.,24%,.,.
SMILES,VDR inhibitor,12-LOX inh,PLK1 PBD block,GCN5L2 inh
CC(NC(=O)c1n[nH]c(=O)c2ccccc12)c1ccco1 (stereo unspecified),.,-23%,.,.
Cc1ccc(C(=O)/C=C/c2ccc(-c3ccccc3Cl)o2)cc1,.,7.1µM*,.,.
Cn1c(SCC(=O)NC2CC2)nnc1-c1ccccc1Cl,-8%,5%,27µM*,-19%
O=C(NCCC12CC3CC(CC(C3)C1)C2)c1ccc(Cl)cc1,.,-33%,.,.
CC(C(=O)Nc1ccc(F)cc1)n1nnc2sc(-c3ccccc3)cc2c1=O (stereo unspecified),.,32µM*,.,.
C/C=C\C=C/C(=O)Nc1cccc(C2=NOC3(C2)C[C@H](C(N)=O)N(C(=O)CC)C3)c1 (stereo partly specified),-20%,-8%,-19%,-10%
CCOC(=O)C1CCN(C(=O)Cc2cccn2-c2ccc(F)cc2)CC1,.,13%,.,.
CC(C)=CCC/C(C)=C/CNCC(O)CN1CCOCC1 (stereo unspecified),.,0.63µM*,.,.
CCc1ccc(CNC(=O)c2ccccc2SC)s1,.,-20%,.,.
Cc1ccc(CNC(=O)CCS(=O)(=O)c2ccc(Cl)cc2)cc1,-9%,-21%,-19%,2%
CCOC(=O)c1c(NC(=O)C2c3ccccc3Oc3ccccc32)sc(C(=O)N(CC)CC)c1C,71µM*,4%,?,-23%
